A selection: hits, their analogues and other compounds. The true share with any hit is near 18%.
VP16 counter = inhibits Gal4-VP16 luciferase reporter, ROR gamma counter-screen | 3.5% of 310,000 active | Drosophila S2 Gal4-VP16 UAS-luciferase, luminescence, 20 h | Potency, µM (top dose mostly 53.6 µM), actives largely listed as inhibitors;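 note: Gal4-VP16 expression switched on by copper sulfate through the metallothionein promoter; nearly all actives have a fitted effect of over 50% in size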
LDHA inh = inhibitors of human lactate dehydrogenase A | activity change, % (values are at about 110 or 230 µM) | purified LDHA, NADH/diaphorase-resazurin fluorescence; stronger effect = lower value | 0.15% of 480,000 active; in the data active = activity change below about -30%; inconclusive = mostly about -25% to -30%
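Human LDH5 (2 nM) was incubated with 0.06 mM NADH and 0.2 mM pyruvate for 5 min at room temperature in Tris pH 7.4. Remaining NADH was coupled through diaphorase/resazurin, and resorufin fluorescence was read at 0 and 20 min.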
DT40 TDP1 CPT = growth inhibition of DT40 Tdp1-/-;hTDP1 cells with camptothecin (screen for TDP1 inhibitors) | AID 686979 | 12% of 420,000 active | Potency, µM (highest dose often 46.2 µM), actives largely listed as inhibitors | chicken DT40 Tdp1-/-;hTDP1 cells + 20 nM CPT, ATP luminescence, 48 h; note: nearly all actives have a fitted effect of over 55% in size
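Chicken DT40 Tdp1-/- cells complemented with human TDP1, 400 cells/well, exposed to compounds plus 20 nM camptothecin for at least 48 h at 37 C; viability read as ATP content by CellTiter-Glo luminescence.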
RORgamma inh = ROR gamma (mouse) transcription inhibition | AID 2551 | Potency, µM (titrated, usually from 53.6 µM), usual class: inhibitors | 5.4% of 310,000 active | P51450 | Drosophila S2 Gal4-RORgamma UAS-luciferase reporter, 20 h; note: nearly all actives have a fitted effect of over 60% in size
Target sequence (P51450 whole entry, looked up, the tested form may be a part): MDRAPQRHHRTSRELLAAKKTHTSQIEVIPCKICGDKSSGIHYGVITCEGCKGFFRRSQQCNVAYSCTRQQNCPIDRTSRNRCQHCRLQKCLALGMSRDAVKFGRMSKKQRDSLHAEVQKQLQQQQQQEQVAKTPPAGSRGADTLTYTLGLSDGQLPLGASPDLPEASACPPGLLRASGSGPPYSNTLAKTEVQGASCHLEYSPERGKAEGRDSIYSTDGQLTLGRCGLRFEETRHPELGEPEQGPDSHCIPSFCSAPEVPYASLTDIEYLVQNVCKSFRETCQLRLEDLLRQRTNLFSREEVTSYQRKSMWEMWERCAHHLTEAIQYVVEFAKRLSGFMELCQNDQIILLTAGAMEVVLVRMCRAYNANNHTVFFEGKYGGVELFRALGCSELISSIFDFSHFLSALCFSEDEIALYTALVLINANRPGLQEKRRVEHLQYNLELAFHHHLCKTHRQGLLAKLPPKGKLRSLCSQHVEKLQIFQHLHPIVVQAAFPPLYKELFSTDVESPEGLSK
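ROR gamma transcriptional activity was tracked as Gal4-UAS luciferase output in stably transfected Drosophila Schneider cells, with compound added 1 hr before 700 uM copper sulfate induction and a 20 hr ambient-temperature incubation.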
TDP1 cell noCPT = qHTS for Inhibitors of human tyrosyl-DNA phosphodiesterase 1 (TDP1): qHTS in cells in absence of CPT. DT40 Tdp1-/- hTDP1 cells, no CPT, ATP luminescence, 48 h. Potency, µM (doses to about 46.2 µM), most hits filed as inhibitors. 15% of 420,000 active. AID 686978, 2013; note: nearly all actives have a fitted effect of over 55% in size
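Camptothecin absent (DMSO only). Human TDP1-complemented DT40 knockout cells, 400 cells/well, 37 °C for minimum 48 hr; ATP measured via CellTiter-Glo, 30 min dark incubation, luminescence.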
IL-1B inflam inh = blocks inflammasome-driven IL-1 beta release; THP-1 LPS/ATP IL-1B secretion, AlphaLISA, 16 h; stronger effect = lower value; 4.7% of 360,000 active; activity change, % at 57.5 µM; in the data active = activity change below about -50%; inconclusive = mostly about -30% to -49%
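Secreted IL-1B measured by AlphaLISA bead assay after 16 h compound exposure of THP-1 cells; compounds (final up to 57.5 uM) added 1 h before LPS (250 ng/mL) and ATP (1.25 mM) stimulation; lower signal means less secretion.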
Numbers stand for hits; [ ] = dose if it differs, or a comment. Unless noted, calls come from the whole dose curve; as a rule, active = well fitted curve in the direction sought with a large enough effect; inconclusive = small, poorly fitted or top-dose-only effect, or another doubt; inactive = no such curve, though single readings can be large; an effect the other way counts as inactive or inconclusive.

Results for Cc1ccc(-c2csc3ncnc(N4CCc5ccccc5C4)c23)cc1 ?
VP16 counter: inactive; LDHA inh: inactive; DT40 TDP1 CPT: inconclusive; RORgamma inh: inactive; TDP1 cell noCPT: 21µM; IL-1B inflam inh: inactive

Results for O=C(N/N=C/c1ccc(Br)s1)c1ccccc1[N+](=O)[O-] ?
VP16 counter: 6.31µM; LDHA inh: inactive; DT40 TDP1 CPT: inactive; RORgamma inh: 2.51µM; TDP1 cell noCPT: inactive; IL-1B inflam inh: inactive

Results for COc1ccc(/C=C/c2nc3cc(Cl)ccc3o2)cc1OC ?
LDHA inh: inactive

What do the screens show for `O=C(c1ccccn1)N1CCN(S(=O)(=O)c2ccc3ccccc3c2)CC1`?
VP16 counter: inactive[10 µM]; LDHA inh: inactive; DT40 TDP1 CPT: inactive; RORgamma inh: inconclusive; TDP1 cell noCPT: inactive; IL-1B inflam inh: inactive

How did NC1(C(=O)O)Cc2ccccc2C1 do in these assays?
LDHA inh: inactive

How did c1ccc(Cn2nnnc2C(c2cccnc2)N2CCN(C3CCCCC3)CC2)cc1 (stereo not drawn) do in these assays?
VP16 counter: inactive; LDHA inh: inactive; DT40 TDP1 CPT: inactive; RORgamma inh: inactive; TDP1 cell noCPT: inactive; IL-1B inflam inh: inactive

How did CCN(CC(=O)NCc1ccc(Cl)cc1)C(=O)c1cccc(S(=O)(=O)Nc2ccc(OC)cc2)c1 do in these assays?
LDHA inh: inactive; DT40 TDP1 CPT: inconclusive; TDP1 cell noCPT: 10µM; IL-1B inflam inh: inactive

Results for Cc1ccc(S(=O)(=O)N[C@H](C(=O)NC2CCC(C)CC2)C(C)C)cc1 (stereo partly drawn) ?
LDHA inh: inactive; DT40 TDP1 CPT: inconclusive; TDP1 cell noCPT: 18µM; IL-1B inflam inh: inactive

What do the screens show for `CC(C)c1ccc(OCC(=O)Nc2c3c(nn2C(C)(C)C)CS(=O)(=O)C3)cc1`?
LDHA inh: inactive; DT40 TDP1 CPT: 12µM; TDP1 cell noCPT: inconclusive; IL-1B inflam inh: inactive

What do the screens show for `Cc1ccc(C(=O)CC(C(=O)O)P(=O)(c2ccccc2)c2ccccc2)cc1` (stereo not drawn)?
VP16 counter: inactive; LDHA inh: inactive; DT40 TDP1 CPT: inactive; RORgamma inh: inactive; TDP1 cell noCPT: inactive; IL-1B inflam inh: inactive

What do the screens show for `CN(C)c1nccc(Nc2ccccc2)c1C#N`?
VP16 counter: inactive; LDHA inh: inactive; DT40 TDP1 CPT: inconclusive; RORgamma inh: inactive; TDP1 cell noCPT: 21µM; IL-1B inflam inh: inactive

What do the screens show for `COc1ccc(/C=C/C(=O)NC(=S)NNC(=O)Cc2cccs2)cc1OC`?
VP16 counter: inactive; LDHA inh: inactive; DT40 TDP1 CPT: 16µM; RORgamma inh: inconclusive; TDP1 cell noCPT: inconclusive; IL-1B inflam inh: inactive

What do the screens show for `Cc1ccc(SCC(=O)NCc2ccc(F)cc2)cc1`?
VP16 counter: inactive; LDHA inh: inactive; DT40 TDP1 CPT: inactive; RORgamma inh: inactive; TDP1 cell noCPT: inactive; IL-1B inflam inh: inactive

How did O=[N+]([O-])c1ccc(CNc2ccc(Cl)cc2)s1 do in these assays?
LDHA inh: inactive; DT40 TDP1 CPT: inactive; TDP1 cell noCPT: inactive; IL-1B inflam inh: inconclusive

What do the screens show for `C[C@@H]1C=C(C(=O)NCc2nc3ccccc3[nH]2)O[C@H](OCc2ccc(CO)cc2)C1`?
VP16 counter: inactive; LDHA inh: inactive; DT40 TDP1 CPT: 16µM; RORgamma inh: inactive; TDP1 cell noCPT: inconclusive; IL-1B inflam inh: inactive

How did CC1Cc2ccccc2N1C(=O)Cn1nnc(-c2ccccc2NC(=O)C2CCC2)n1 (stereo not drawn) do in these assays?
VP16 counter: inactive; LDHA inh: inactive; DT40 TDP1 CPT: inconclusive; RORgamma inh: inactive; TDP1 cell noCPT: 14.6µM; IL-1B inflam inh: inactive

Results for CCOc1ccc2nc(SCC(=O)N3CCN(C(=O)c4ccco4)CC3)sc2c1 ?
VP16 counter: inactive; LDHA inh: inactive; DT40 TDP1 CPT: inconclusive; RORgamma inh: inactive; TDP1 cell noCPT: 11.6µM; IL-1B inflam inh: inactive

How did CCCCCCC[n+]1ccc(/C=C/c2c(C)[nH]c3ccccc23)c2ccccc21 do in these assays?
DT40 TDP1 CPT: 1.3µM; TDP1 cell noCPT: 1.3µM

How did O=C(c1cc(Cl)ccc1Cl)N1CCC(c2nc3ccccc3o2)CC1 do in these assays?
LDHA inh: inactive

How did CCOc1ccc(S(=O)(=O)N(CCO)CCO)cc1-c1nc2c(C(C)(C)C)nn(C)c2c(=O)[nH]1 do in these assays?
VP16 counter: inactive; LDHA inh: inactive; DT40 TDP1 CPT: inconclusive; RORgamma inh: inactive; TDP1 cell noCPT: 18.4µM; IL-1B inflam inh: inconclusive

How did CC(=O)c1c(C)[nH]c(C(=O)N2CCN(c3cc(Cl)ccc3C)CC2)c1C do in these assays?
VP16 counter: inactive; LDHA inh: inactive; DT40 TDP1 CPT: 10µM; RORgamma inh: inactive; TDP1 cell noCPT: 5.8µM; IL-1B inflam inh: inactive

What do the screens show for `CC1(C)C(=O)OC(c2cccn2-c2ccc([N+](=O)[O-])cc2)C(C)(C)C1=O` (stereo not drawn)?
VP16 counter: inactive; LDHA inh: inactive; DT40 TDP1 CPT: 14.6µM; RORgamma inh: inactive; TDP1 cell noCPT: 23.1µM; IL-1B inflam inh: inactive

Results for O=C1CN(C(=O)c2ccc(Cl)c([N+](=O)[O-])c2)c2ccccc2N1 ?
VP16 counter: inactive; LDHA inh: inactive; DT40 TDP1 CPT: inactive; RORgamma inh: inactive; TDP1 cell noCPT: inactive; IL-1B inflam inh: -78

How did Cc1cccc(C)c1NC(=O)c1cc2ccccc2oc1=O do in these assays?
LDHA inh: inactive

What do the screens show for `Cc1c(Cl)cccc1NC(=O)COC(=O)c1c2c(nc3ccccc13)CCN(Cc1ccccc1)C2`?
VP16 counter: inactive; LDHA inh: inactive; DT40 TDP1 CPT: inconclusive; RORgamma inh: inactive; TDP1 cell noCPT: 16.4µM; IL-1B inflam inh: inactive

Results for COC(=O)c1c(C(=O)OC)c2ccccn2c1C(=O)c1ccc([N+](=O)[O-])cc1 ?
VP16 counter: inactive; LDHA inh: inactive; DT40 TDP1 CPT: inactive; RORgamma inh: inactive; TDP1 cell noCPT: inactive; IL-1B inflam inh: inactive

What do the screens show for `Cc1ccc(-c2ccc(/C=C/C(=O)c3ccccc3)o2)cc1Cl`?
LDHA inh: inactive

Results for O=C(CNC(=O)c1ccco1)Nc1cccc(Cl)c1 ?
VP16 counter: inactive; LDHA inh: inactive; DT40 TDP1 CPT: inactive; RORgamma inh: inactive; TDP1 cell noCPT: inactive; IL-1B inflam inh: inactive

How did CC(=O)Nc1nnc(C)s1 do in these assays?
VP16 counter: inactive; LDHA inh: inactive; DT40 TDP1 CPT: inactive; RORgamma inh: inactive; TDP1 cell noCPT: inactive; IL-1B inflam inh: inactive

Results for O=C(Nc1ccc(Oc2ccccc2)cc1)C1CCN(S(=O)(=O)c2ccccc2)CC1 ?
LDHA inh: inactive; DT40 TDP1 CPT: inconclusive; TDP1 cell noCPT: 9.2µM

Results for COc1cccc(Oc2cn[nH]c2-c2ccc(OCC(=O)NN)cc2O)c1 ?
VP16 counter: inactive; LDHA inh: inactive; DT40 TDP1 CPT: inconclusive; RORgamma inh: inactive; TDP1 cell noCPT: inconclusive; IL-1B inflam inh: inactive

Results for CC(=O)Nc1ccc(-c2ccnc3c2CC(C)(C(=O)Nc2ccccc2)O3)cc1 (stereo not drawn) ?
LDHA inh: inactive; DT40 TDP1 CPT: 21µM; TDP1 cell noCPT: 18µM; IL-1B inflam inh: inactive
